This note sets out measurements from PubChem BioAssay (EPA / NIEHS).

Read-out in assay [1]: Tumor necrosis factor receptor 1 (TNFRSF1A), TNFRSF1A (gene 7132)
Kind of assay: LTEA_HepaRG_TNFRSF1A: Life Technologies and Expression Analysis (LTEA) Assay for Tumor necrosis factor receptor 1 (TNFRSF1A) using HepaRG (AID 2283535). The note with it: mRNA level, 48 h; actives raise or lower the signal. The method, boiled down: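 Differentiated human HepaRG cells were exposed in duplicate for 48 h in serum-free induction medium to eight concentrations (top 100 uM, half-log steps, 0.5% DMSO). TNFRSF1A mRNA was quantified by qRT-PCR, normalized to ACTB, GAPDH and POLR2A, then fitted bidirectionally against DMSO.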

Read-out in assay [2]: Thyroid Hormone Responsive (THRSP), THRSP (gene 7069)
Kind of assay: LTEA_HepaRG_THRSP: Life Technologies and Expression Analysis (LTEA) Assay for Thyroid Hormone Responsive (THRSP) using HepaRG (AID 2283536). Conditions: mRNA level, 48 h; actives raise or lower the signal. Summed up: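 Cell model: human HepaRG, approx. 100,000 cells/well, 0.5% DMSO vehicle. Exposure lasts 48 h; phenobarbital 1 mM serves as induction positive control. Gene expression is measured by qRT-PCR against three endogenous control genes.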

Read-out in assay [3]: Cellular tumor antigen p53 (Homo sapiens) (UniProt P04637)
Kind of assay: LTEA_HepaRG_TP53: Life Technologies and Expression Analysis (LTEA) Assay for Tumor Protein P53 (TP53) using HepaRG (AID 2283537). The note with it: mRNA level, 48 h; actives raise or lower the signal. The method, boiled down: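 Read-out is TP53 transcript level by microfluidic qRT-PCR, normalised to three housekeeping genes and fitted bidirectionally against DMSO. Human HepaRG cells received compounds for 48 h, highest concentration 100 uM.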

Read-out in assay [4]: UDP glucuronosyltransferase (UGT1A1), UGT1A1 (gene 54658)
Kind of assay: LTEA_HepaRG_UGT1A1: Life Technologies and Expression Analysis (LTEA) Assay for UDP glucuronosyltransferase (UGT1A1) using HepaRG (AID 2283538). The note with it: mRNA level, 48 h; actives raise or lower the signal. Summed up:
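UGT1A1 transcript level, measured by qRT-PCR with three housekeeping genes for normalization, after 48 h treatment of human HepaRG cells (0.5% DMSO, duplicates, up to 100 uM, half-log steps, 8 points). Curves fit both directions against DMSO baseline.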

Read-out in assay [5]: UDP glucuronosyltransferase (UGT1A6), UGT1A6 (gene 54578)
Kind of assay: LTEA_HepaRG_UGT1A6: Life Technologies and Expression Analysis (LTEA) Assay for UDP glucuronosyltransferase (UGT1A6) using HepaRG (AID 2283539). The note with it: mRNA level, 48 h; actives raise or lower the signal. Summed up:
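Human HepaRG cells were dosed for 48 h in serum-free induction medium with 0.5% DMSO vehicle, eight-point half-log series from 100 uM, in duplicate. UGT1A6 mRNA was measured by qRT-PCR, normalized to ACTB, GAPDH, POLR2A, and fitted bidirectionally against DMSO.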

Read-out in assay [6]: X-box binding protein 1 (XBP1), XBP1 (gene 7494)
The experiment in a line: LTEA_HepaRG_XBP1: Life Technologies and Expression Analysis (LTEA) Assay for X-box binding protein 1 (XBP1) using HepaRG (AID 2283540). The note with it: mRNA level, 48 h; actives raise or lower the signal. The method, boiled down:
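Differentiated human HepaRG cells in serum-free induction medium were exposed in duplicate for 48 h to eight half-log concentrations up to 100 uM in 0.5% DMSO. XBP1 mRNA was quantified by qRT-PCR, normalised to ACTB, GAPDH and POLR2A, with bidirectional fitting against DMSO.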

Assay [7] can be described thus: LTEA_HepaRG_LDH_cytotoxicity: Cytotoxicity Assessment in the Life Technologies and Expression Analysis (LTEA) Assay (AID 2283563; active = hit-call score of the fitted dose curve at least 0.9, where 1 is the maximum;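 for AC50: LDH activity released into spent culture medium as a marker of cell death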). The method, boiled down: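 Differentiated human HepaRG cells, plated 48 h beforehand, were switched to serum-free induction medium and exposed for 48 h to eight half-log concentrations (top 100 uM) in 0.5% DMSO. LDH was measured in spent medium; activity was fitted relative to DMSO vehicle.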

A short description of assay [8]: ATG_XTT_Cytotoxicity: Cytotoxicity Assessment in the Attagene TRANS-FACTORIAL HepG2 Assay (AID 2283584; active = hit-call score of the fitted dose curve at least 0.9, where 1 is the maximum;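 for AC50: cells exposed to compound for 24 h before reading; active means loss of viability signal versus DMSO baseline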). The method, boiled down: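 HepG2 human liver cells, transiently transfected with multiple GAL4-UAS reporter units, were dosed and read at 24 h by XTT as cell number. Loss of signal was fitted relative to DMSO negative control baseline.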
Assay [9] can be described thus: TOX21_p53_BLA_p2_viability: Viability Assessment in the Tox21 HCT-116 p53 Agonism Beta-lactamase Assay, Phase 2 (AID 2283591; active = hit-call score of the fitted dose curve at least 0.9, where 1 is the maximum;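 note: compound exposure lasted 16 h at 37 °C; actives lower the ATP signal meaning cytotoxicity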). The method, boiled down:
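HCT-116 p53-bla cells (4000/well) rested 5 h at 37C, then received compounds in DMSO (217-fold dilution) for 16 h at 37C, 5% CO2. After the CCF4 read, CellTiter-Glo was added; ATP luminescence was read after 30 min at room temperature.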

The target in assay [10] is Cellular tumor antigen p53 (Homo sapiens) (UniProt P04637). Kind of assay: TOX21_p53_BLA_p2_ratio: Tox21 HCT-116 p53 Agonism Beta-lactamase Assay, Ratio, Phase 2 (AID 2283592; active = hit-call score of the fitted dose curve at least 0.9, where 1 is the maximum). Summed up: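 Ratio endpoint: beta-lactamase cleavage of CCF4-AM, blue (460 nm) over green (530 nm). HCT116 reporter line; 16 h treatment, 37C; substrate 2 h RT.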

Where “and” joins values, the source holds several entries; their conditions need not be identical. Equal values may be shown once. Inconclusive results are not listed. A structure can be active in one record and inactive in another. Calls of active or inactive are those of the source. Rule for the calls, unless noted: active = hit-call score of the fitted dose curve at least 0.9, where 1 is the maximum; inactive = score below 0.9.

Cellular tumor antigen p53 (Homo sapiens), sequence (P04637 whole entry, looked up): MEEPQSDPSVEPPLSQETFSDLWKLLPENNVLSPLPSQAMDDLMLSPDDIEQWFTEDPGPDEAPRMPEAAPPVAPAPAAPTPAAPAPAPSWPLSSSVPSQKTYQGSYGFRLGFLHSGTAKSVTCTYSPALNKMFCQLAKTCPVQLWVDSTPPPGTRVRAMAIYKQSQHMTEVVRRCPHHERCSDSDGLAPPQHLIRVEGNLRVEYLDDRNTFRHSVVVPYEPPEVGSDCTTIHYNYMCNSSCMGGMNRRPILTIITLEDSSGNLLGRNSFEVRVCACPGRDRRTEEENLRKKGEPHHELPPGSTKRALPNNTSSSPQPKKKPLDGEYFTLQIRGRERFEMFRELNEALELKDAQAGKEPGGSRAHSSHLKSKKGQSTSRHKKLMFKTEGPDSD

Regarding `Cc1ccc(C(C)C)cc1`, the outcome in [1], in [2], in [3], in assay [4], in assay [5] and in [6] was inactive. In addition, the compound was classed as inactive in [7], in [8], in assay [9] and in assay [10].

As to `CC1(C)NC(=O)N(c2ccc([N+](=O)[O-])c(C(F)(F)F)c2)C1=O`, the outcome in [1], in assay [2], in assay [4], in assay [5], in [6] and in assay [7] was inactive. Besides, the compound was called inactive in [8], in assay [9] and in assay [10]. Also, the AC50 (commonly the concentration at which the activity in the assay is half-maximal) in assay [3] is 78.2 µM (active).

In the case of `Oc1ccc2ccccc2c1`, the call in [1], in assay [2], in assay [3], in [4], in [5] and in assay [6] was inactive. For the same compound, the compound was called inactive in [7], in assay [8], in assay [9] and in assay [10].

In the case of `CCN(Cc1cccnc1)C(=O)c1cccc(Cl)c1[C@]1(C)C(=O)N(Cc2ccc(OC)cc2OC)c2ccc(Cl)cc21`, the result in [1] and in assay [9] was inactive. Further, the half-maximal activity concentration (AC50) was 24 µM (active) in assay [2]; 11.6 µM (active) in [3]; 25.2 µM (active) in assay [4]; 16.7 µM (active) in assay [5]; 24.6 µM (active) in assay [6]; 25.5 µM (active) in assay [7]. The AC50 in assay [10] is 43.2 µM (active).

Turning to `CCO[Si](CCCNC(N)=O)(OCC)OCC`, the result in [1], in assay [2], in [3], in [4], in [5] and in assay [6] was inactive. Also, the result in [7], in [8], in [9] and in assay [10] was inactive.

With `CC(=O)N1CCN(c2ccc(OC[C@H]3CO[C@](Cn4ccnc4)(c4ccc(Cl)cc4Cl)O3)cc2)CC1`, the concentration at half-maximal activity (AC50) in assay [1] was 75.9 µM (active); in assay [2] it was 12.7 µM (active); in [3], 90.3 µM (active); in assay [4], 11.6 µM (active); in assay [5] it was 30.8 µM (active); in assay [7], 86.9 µM (active). Further, the concentration at half-maximal activity (AC50) in assay [9] is 56.7 µM (active). Further, the compound was classed as inactive in [6], in assay [8], in assay [9] and in assay [10].

For `O=C(Nc1ccc(Cl)cc1)Nc1ccc(Cl)c(Cl)c1`, the AC50 in [1] was 13.1 µM (active); in assay [3] it was 12.4 µM (active); in assay [4], 14.9 µM (active); in assay [5] it was 13.5 µM (active); in [6], 17.2 µM (active); in assay [7], 24.9 µM (active). In [10], the half-maximal activity concentration (AC50) was 3.12 µM (active) and 5.23 µM (active) and 3.82 µM (active). The compound was called inactive in [2], in assay [8] and in assay [9].

For the compound `CCCCCCCC[Si](OCC)(OCC)OCC`, the call in assay [1], in [2], in [3], in assay [4], in [5] and in [7] was inactive. Moreover, the result in assay [8], in assay [9] and in assay [10] was inactive.

Regarding `CCCCCCCCN(C)CCCCCCCC`, the result in assay [1], in assay [2], in [3], in assay [4], in [5] and in assay [6] was inactive. For the same compound, the call in assay [7] and in assay [10] was inactive.

Consider `CCCCCCCCCCCO`, for which the result in assay [1], in assay [2], in [3], in [4], in assay [5] and in assay [6] was inactive. In addition, the call in assay [7], in assay [8], in assay [9] and in assay [10] was inactive.

With `CCCCCCCCOc1ccc(C(=O)c2ccccc2)c(O)c1`, the outcome in assay [1], in assay [2], in assay [3], in [5], in [6] and in assay [7] was inactive. In addition, the compound was classed as inactive in assay [8], in assay [9] and in [10]. Besides, the concentration at half-maximal activity (AC50) in assay [4] was 20.4 µM (active).

As for `O=C1c2ccccc2C(=O)N1CCc1noc(-c2ccc(CN3CCCCCC3)s2)n1`, the call in assay [1], in assay [2], in [3], in assay [5], in [6] and in [7] was inactive. The compound was called inactive in assay [8], in [9] and in assay [10]. Further, in assay [4], the half-maximal activity concentration (AC50) was 17.8 µM (active).

In the case of `CCN(CC)C(=O)c1cc(S(=O)(=O)Cc2ccccc2)c(N2CCC(c3ccccc3)CC2)cc1N(CC)CCN(C)C`, the AC50 is 30.1 µM (active) in assay [1]; 6.01 µM (active) in assay [2]; 30.7 µM (active) in [3]; 19 µM (active) in assay [4]; 30 µM (active) in assay [5]; 28.8 µM (active) in [6]. Besides, the concentration at half-maximal activity (AC50) in assay [7] was 31.1 µM (active); in assay [9], 29.4 µM (active) and 33.5 µM (active). Besides, in [10], the outcome was inactive.

As to `O=C1CCC(C2CCCCC2)CC1`, the result in assay [1], in assay [2], in [3], in assay [4], in assay [5] and in assay [6] was inactive. Moreover, the compound was called inactive in assay [7], in assay [8], in assay [9] and in assay [10].

For the compound `Clc1ccccc1C(c1ccccc1)(c1ccccc1)n1ccnc1`, the compound was called inactive in assay [1], in [6] and in assay [9]. The concentration at half-maximal activity (AC50) in [2] is 29.9 µM (active); in assay [3], 28 µM (active); in [4], 28 µM (active); in assay [5], 15.8 µM (active); in assay [7] it was 70.7 µM (active); in assay [8] it was 24.2 µM (active). In addition, the AC50 in assay [9] was 58.2 µM (active); in [10], 64.8 µM (active) and 19 µM (active).

`Cc1c2ccccc2c(C)c2c1ccc1ccccc12`: the result in [1], in assay [7], in assay [8] and in assay [9] was inactive. The AC50 in assay [2] is 75.4 µM (active); in [3], 54.1 µM (active); in assay [4], 0.714 µM (active); in assay [5], 35 µM (active); in [8], 56.2 µM (active); in assay [10] it was 14.6 µM (active) and 37.7 µM (active).

Regarding `CCCCOC(=O)CC(CC(=O)OCCCC)(OC(C)=O)C(=O)OCCCC`, the call in [1], in assay [2], in assay [3], in assay [4], in assay [5] and in assay [6] was inactive. In addition, the compound was classed as inactive in assay [7], in assay [8], in assay [9] and in assay [10].
